Source: PubChem BioAssay (National Center for Advancing Translational Sciences (NCATS))
AmpC detergent – blocks E. coli AmpC beta-lactamase in detergent assay. P00811. AmpC hydrolysis of nitrocefin, absorbance 480 nm, 0.01% Triton. Potency, µM (doses to about 114 µM), for inactives: at the highest dose activity change, negative = inhibition, actives largely listed as inhibitors. 370,000 tested, 0.041% active. AID 485294;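 further: 0% = no-compound wells and -100% = no-enzyme wells; nearly all actives have a fitted effect of over 25% in size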
Target sequence (P00811 whole entry, looked up): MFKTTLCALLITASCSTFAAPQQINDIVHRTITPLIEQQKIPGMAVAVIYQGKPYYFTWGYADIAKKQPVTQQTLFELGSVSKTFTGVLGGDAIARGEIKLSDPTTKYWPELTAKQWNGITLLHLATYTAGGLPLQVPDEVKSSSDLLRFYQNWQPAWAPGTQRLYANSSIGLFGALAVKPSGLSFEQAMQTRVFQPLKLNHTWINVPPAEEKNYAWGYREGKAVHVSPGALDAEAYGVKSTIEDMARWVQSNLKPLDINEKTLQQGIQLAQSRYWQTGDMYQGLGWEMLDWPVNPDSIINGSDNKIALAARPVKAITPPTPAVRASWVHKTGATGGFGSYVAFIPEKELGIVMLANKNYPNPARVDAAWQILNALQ
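20 mM phosphate pH 7.0 + 0.01% (detergent screen) or 0.0001% Triton X-100; 5.3 nM AmpC reagent; cpd preinc 15 min RT; nitrocefin (800 uM stock) to start; A480 q20 s × 4 min; Activity was normalised to no-enzyme and no-compound control wells.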
AmpC inh no detg – inhibitors of E. coli AmpC beta-lactamase without detergent | P00811 | AmpC nitrocefin hydrolysis, absorbance 480 nm, 0.0001% Triton | Potency, µM (top dose mostly 57.1 µM), inactives show top-dose activity change, negative = inhibition, hits mostly inhibitors | 330,000 tested, 0.52% active;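 further: plate controls were no compound for no effect and no enzyme for full effect; nearly all actives have a fitted effect of over 20% in size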
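20 mM phosphate pH 7.0 + 0.01% (detergent screen) or 0.0001% Triton X-100; 5.3 nM AmpC reagent; cpd preinc 15 min RT; nitrocefin (800 uM stock) to start; A480 q20 s × 4 min; Activity was normalised to no-enzyme and no-compound control wells.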
Sm TGR block – S. mansoni TGR enzyme inhibition | purified TGR, DTNB reduction, TNB absorbance 405 nm | 360,000 tested, 3% active | Potency, µM (doses to about 114 µM), for inactives: at the highest dose activity change, negative = inhibition, most hits filed as inhibitors | Q962Y6 | AID 485364; further: nearly all actives have a fitted effect of over 60% in size
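TGR 20 nM + NADPH 100 uM (dispensed conc.), cpd preinc 15 min RT; start with NADPH (500 uM addition) then DTNB (15 mM addition). Kinetic TNB absorbance, 405 nm filter. Four-parameter Hill fit across titration.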
Starred values were filed as active, the others as inactive; ? = inconclusive; . = no result shown. Most compounds without a hit are left out; they make up all but 3.3% or so of the library. The call rests on the fitted dose curve; in most records, active means well fitted curve in the direction sought with a large enough effect; inconclusive means small, poorly fitted or top-dose-only effect, or another doubt; inactive means no such curve, though single readings can be large; an effect the other way counts as inactive or inconclusive. Unless noted, on the % scale 0 is the no-effect control and ±100 the full control effect; potency means the concentration at half of the fitted maximal effect.

SMILES	AmpC detergent	AmpC inh no detg	Sm TGR block
CC1CCC(C(C)C)C2=C1C(C#N)(C#N)C(C#N)(C#N)C(c1ccccc1)N2 (stereo not drawn)	1%	-32%	5µM*
COc1ccc(-n2c(CCC(=O)O)ccc2-c2ccc(F)cc2)c(OC)c1	-10%	-21%	45µM*
Cc1csc(NC(=O)/C=C/c2ccc(C)o2)n1	-7%	-27%	20µM*
COc1ccc(C(C(=O)NC2CCCCC2)N(C(=O)CCl)c2ccc(C)cc2)cc1 (stereo not drawn)	-12%	-6%	4%
Cc1ccc(C(C)C)c(OCC(=O)Nc2c(C(=O)c3ccccc3)oc3ccccc23)c1	23%	.	6%
COc1cccc(C(=O)N(Cc2nc(-c3ccc(Cl)cc3)no2)C(C)C)c1OC	1%	.	11%
COc1cccc(CN2CCN(C3CCN(c4ccccc4C)CC3)CC2CCO)c1 (stereo not drawn)	0%	129%	?
Cc1ccc2oc(C(=O)Nc3ccc(S(=O)(=O)N4CCCCC4C)cc3)cc(=O)c2c1 (stereo not drawn)	13%	.	26%
CC(=O)n1cc(/C=N/NC(=O)c2cccc(O)c2)c2ccccc21	-9%	11µM*	0%
CCOc1ccc(CNC(=O)c2ccc(-c3nc(CS(=O)(=O)c4ccccc4)c(C)o3)cc2)cc1	23%	.	-23%
O=C(NCCc1ccccc1Cl)c1ccc(Cn2c(=O)c3cccn3c3cccnc32)cc1	-11%	.	0%
CN(Cc1c(C(=O)N/N=C/c2cccc(Cl)c2)nnn1-c1nonc1N)c1ccccc1	5%	14µM*	-2%
N#CC1=C(S)N(c2ccccc2)C(c2ccc(-c3ccc(Cl)c(Cl)c3)o2)NC1=O (stereo not drawn)	5%	10µM*	14µM*
Cc1ccc(F)cc1NC(=O)CSc1nc(-c2cccs2)cc(C(F)(F)F)n1	18%	.	2%
Cc1cccc(CCNC(=O)c2ccc3c(c2)N(Cc2ccccc2F)C(=O)c2ccccc2S3)c1	-6%	.	1%
COc1ccc(C[C@H]2CN3C(=NC[C@@H]3Cc3ccccc3)N2C[C@H](C)NC(=O)CCC2CCCCC2)cc1	-4%	92%	-7%
O=C(O)c1cc(Cl)c2c(c1)[C@@H]1C=CC[C@@H]1[C@H](c1ccc(S(=O)(=O)N3CCOCC3)cc1)N2	1%	-31%	14µM*
CCCC12CN3CC(CCC)(CN(C1)C3c1c(C)[nH]c(=O)[nH]c1=O)C2=O (stereo not drawn)	20%	.	3%
CC(NC(=O)c1ccc(Cn2c(=O)c3cccn3c3cccnc32)cc1)c1ccccc1 (stereo not drawn)	-10%	.	-5%
CCN1CCN(Cc2c(O)ccc3c(C)c(-c4ccc(OC)cc4)c(=O)oc23)CC1	1%	.	-7%
O=C(NCCc1ccc(Cl)cc1)c1ccc2c(c1)N(Cc1cccc(Cl)c1)C(=O)c1ccccc1S2(=O)=O	11%	.	0%
COc1ccc(C2C(C(=O)c3ccco3)=C(O)C(=O)N2Cc2cccnc2)cc1OC (stereo not drawn)	6%	-12%	5%
COC(=O)c1ccc(NC(=O)CC2C(=O)N(c3cccc(C)c3)C(=O)N2Cc2ccco2)cc1 (stereo not drawn)	15%	.	-14%
Cc1ccnc(NC(c2cccc(O)c2)c2ccc3ccc(C)nc3c2O)c1 (stereo not drawn)	-4%	.	1.6µM*
CN1CCN(C(=O)C2CCC(=O)N(Cc3cccc(C(F)(F)F)c3)C2)CC1 (stereo not drawn)	-8%	14%	7.9µM*
SMILES	AmpC detergent	AmpC inh no detg	Sm TGR block
Cc1ccc(C)c(-n2cc(-c3ccccc3)nc2SCC(=O)Nc2ccccc2)c1	6%	.	0%
COc1ccc(S(=O)(=O)NCC(c2ccco2)S(=O)(=O)c2cccs2)cc1OC (stereo not drawn)	2%	.	0.28µM*
COc1ccc(CC(=O)Nc2sc3c(c2C(=O)Nc2c(C)cccc2C)CCCCC3)cc1	-1%	.	4%
CCc1nn(CC(=O)N2CCCCC2)c(=O)c2cc3sccc3n12	1%	.	-1%
O=C(NCc1ccco1)c1c[nH]c2ccc(S(=O)(=O)Nc3ccc(F)cc3F)cc2c1=O	-4%	.	?
COCCCNC(=O)c1ccc(Cn2c(=O)c3cccn3c3cccnc32)cc1	-3%	.	6%
CCN(CC)S(=O)(=O)c1ccc(C)c(C)c1	-5%	-12%	2%
Cc1ccsc1CN(C(=O)c1oc2cc(Br)ccc2c1C)C1CCS(=O)(=O)C1 (stereo not drawn)	-9%	.	0%
CN(C)c1ccc([C@@H]2[C@@H]([N+](=O)[O-])[C@H]3C=Cc4ccccc4N3[C@H]2C(=O)c2ccc(Cl)cc2)cc1	-10%	-57%	45µM*
O=C(NCc1ccccc1)c1ccc2nc(-c3ccco3)c(-c3ccco3)nc2c1	-12%	-48%	1.4µM*
CCOc1cccc(C(=O)N(Cc2ccc(C)o2)C2CCS(=O)(=O)C2)c1 (stereo not drawn)	20%	.	-1%
CC(/C=N/NC(=O)Cc1cccs1)=C\c1ccco1	?	-44%	?
CCOc1ccccc1C(=O)N(Cc1ccco1)Cc1ccccc1F	19%	.	4%
COC(=O)CN(C)C(=O)CC1C(=O)NCCN1CC(C)(C)C (stereo not drawn)	4%	-22%	?
Cc1ccsc1CN(Cc1ccco1)C(=O)c1ccc(Cl)cc1	16%	.	-17%
COc1ccc(OC)c(CCNC(=O)c2nn(C)c3c2CSc2ccccc2-3)c1	21%	.	?
COc1cccc(CNS(=O)(=O)c2ccc(S(=O)(=O)N3CCCC3)cc2)c1	-2%	156%	45µM*
Cc1ccc(Cl)cc1N1CCN(C(=O)C2CCN(S(=O)(=O)c3c(C)noc3/C=C/c3ccccc3F)CC2)CC1	12%	.	5%
Cc1[nH]n(-c2ccccc2)c(=S)c1C=Nc1cccc([N+](=O)[O-])c1	?	-26%	79µM*
CC(C)CCNC(=O)CSCc1cnn(-c2ccccc2)c1-n1cccc1	0%	.	0%
O=C(N/N=C/c1ccoc1)c1cc(Br)ccc1O	-8%	7.9µM*	0%
NC(=O)Cc1ncc(C(F)(F)F)cc1Cl	2%	-17%	6%
CCOC(=O)C1=C(C)N=c2s/c(=C/c3cccc([N+](=O)[O-])c3O)c(=O)n2C1c1ccc(OC)cc1OC (stereo not drawn)	-7%	-18%	56µM*
CCCCN(C)C(=O)CS(=O)(=O)Cc1nc(-c2cccc(OC)c2)oc1C	?	11µM*	22µM*
O=[N+]([O-])c1ccc(-[n+]2ccc3ccccc3c2)c([N+](=O)[O-])c1	0%	-16%	1.8µM*
SMILES	AmpC detergent	AmpC inh no detg	Sm TGR block
Cc1oc(-c2ccc(C(=O)Nc3cccc(C(F)(F)F)c3)cc2)nc1CSc1ccccc1	1%	.	15%
CCOc1ccc(OCC)c(Nc2cc(C)nc3nc(-c4ccco4)nn23)c1	1%	.	?
COc1ccc(N2CCN(c3nc4ccc(C)cc4n4nnnc34)CC2)cc1	8%	.	8%
CCN1c2ccccc2-c2nc(SCC(=O)Nc3c(C)cc(C)cc3C)ncc2S1(=O)=O	0%	.	7%
O=C(Nc1cccc(S(=O)(=O)NC2=NCCCCC2)c1)c1cc(-c2ccccc2)nc2ccccc12	2%	-29%	1%
O=C1NC(=O)N(Cc2ccccc2)C(=O)/C1=C/c1cnc(-c2ccccc2)nc1	?	-48%	10µM*
CCCn1c(CC)nc([N+](=O)[O-])c1S(=O)(=O)c1ccccc1	-15%	-20%	?
COc1ccc(NC(=O)CCC(=O)c2cccs2)cc1Cl	1%	-16%	-11%
CCC(C)NC(=O)CSc1nc2cc3c(cc2c(=O)n1CCCC(=O)NCc1ccc2c(c1)OCO2)OCO3 (stereo not drawn)	-4%	.	2%
